AHR act = activators of human aryl hydrocarbon receptor; 320,000 compounds, 2.5% hits; AID 2796; AHR-responsive luciferase reporter cells, luminescence; activation, % at 5 µM; in the data active = activation above about 47%;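 also: 0% = vehicle wells and 100% = reference agonist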
Target sequence (P35869 whole entry, looked up): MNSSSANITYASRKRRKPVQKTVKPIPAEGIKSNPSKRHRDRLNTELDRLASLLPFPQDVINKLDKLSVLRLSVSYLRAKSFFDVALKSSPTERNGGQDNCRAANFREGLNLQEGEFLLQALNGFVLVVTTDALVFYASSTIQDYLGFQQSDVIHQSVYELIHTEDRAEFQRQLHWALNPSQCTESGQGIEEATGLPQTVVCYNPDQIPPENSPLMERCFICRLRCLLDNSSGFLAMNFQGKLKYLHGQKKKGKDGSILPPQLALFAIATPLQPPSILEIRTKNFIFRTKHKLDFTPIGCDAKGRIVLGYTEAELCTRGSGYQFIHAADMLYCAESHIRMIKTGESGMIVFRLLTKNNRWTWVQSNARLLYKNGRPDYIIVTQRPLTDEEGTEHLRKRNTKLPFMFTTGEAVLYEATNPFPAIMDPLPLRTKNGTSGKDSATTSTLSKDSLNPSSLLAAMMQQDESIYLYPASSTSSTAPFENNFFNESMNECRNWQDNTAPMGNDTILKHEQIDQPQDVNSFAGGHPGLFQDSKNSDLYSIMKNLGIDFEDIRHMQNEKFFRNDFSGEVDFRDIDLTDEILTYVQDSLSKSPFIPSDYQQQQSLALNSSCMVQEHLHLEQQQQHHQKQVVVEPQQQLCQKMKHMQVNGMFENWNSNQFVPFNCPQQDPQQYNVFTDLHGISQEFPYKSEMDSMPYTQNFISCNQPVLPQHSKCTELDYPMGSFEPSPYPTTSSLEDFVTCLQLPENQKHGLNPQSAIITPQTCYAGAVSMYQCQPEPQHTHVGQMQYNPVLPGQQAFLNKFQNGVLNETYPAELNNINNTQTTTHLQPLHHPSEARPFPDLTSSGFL
HIF activator = HIF pathway transcriptional activation | U2OS HRE-luciferase reporter, luminescence; normalized: DMSO 0%, desferrioxamine 100% | activation, % at 7.5 µM (by protocol) | 300,000 compounds, 0.32% hits | AID 1910;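 active = mean activation of at least 10% of the iron chelator positive control signal, with at least half of replicates also reaching 10%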
p-CIP stab down = compounds decreasing mouse p/CIP protein stability | 290,000 compounds, 0.01% hits | decrease of EGFP signal, % at 10 µM | F442A p/CIP-EGFP cells, EGFP fluorescence, 16 h | Q05BA5;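 active = EGFP signal decrease of at least 30% at 10 µM or well 3 SD below plate mean, unless failing retest; inactive = the rest, including hits failing retest or dose response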
PolyA inhibitor = yeast polyadenylation inhibition. S. cerevisiae SKY197-pL101 polyadenylation reporter, beta-gal luminescence; efflux-impaired pdr1/pdr3 knockout yeast; score 100 = 6 SD above DMSO. activity score, % at 12 µM. 300,000 compounds, 0.02% hits;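 active = lowest replicate activity score at least 50, where 100 means six control SD above control mean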;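 also: yeast exposed to compound for 9 h at 30 °C; higher score means more reporter readthrough which indicates perturbed polyadenylation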
Platelet DG rel = modulates dense granule release in human platelets; human platelet-rich plasma, SFLLRN dense granule ATP release, luminescence; inhibition, %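 (compounds screened at 7.5 µM in platelet-rich plasma)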; 300,000 compounds, 0.22% hits; AID 1663;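 active = mean replicate score, as percent of positive control, at or above 50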
Active calls of the source: *; ? = inconclusive; . = no result given. An excerpt weighted towards active compounds, which were near 2.8% of everything screened.

SMILES	AHR act	HIF activator	p-CIP stab down	PolyA inhibitor	Platelet DG rel
Nc1nc(NCC2CCCO2)nc(Nc2ccc(Cl)cc2)c1[N+](=O)[O-] (stereo unspecified)	67.5*	-0.3	-4.2	-12.3	12.9
CC1(C)CC(=O)C=C(Nc2ccc(Cl)c(Br)c2)C1	67.5*	1.6	-2.7	10.7	-7.7
COc1ccc(C(CNC(=O)c2oc3c(Cl)cccc3c2C)N2CCCC2)cc1 (stereo unspecified)	49.8*	-0.9	.	-12.0	-3.9
COc1ccc(C2=Nn3c([n+](C)c4ccccc43)SC2)cc1	58.8*	1.3	-21.2	3.2	-0.7
CSc1ccccc1C(=O)Nc1ccccc1C(=O)NC(C)C	31.0	-0.1	9.1	-11.3	-8.4
CCCCOc1ccc2c(c1)/C(=C(\C(Cl)=C(Cl)Cl)[N+](=O)[O-])N2	7.5	-0.6	9.6	-7.4	5.8
O=C(Nc1ccc(NC(=O)c2cccs2)c(Cl)c1)c1ccco1	64.0*	-0.6	-7.0	14.6	0.7
CC(C)(C)c1ccc(C(=O)CCC(=O)OCC(=O)NCCc2ccc(S(N)(=O)=O)cc2)cc1	-2.0	.	.	.	.
O=C1C=C(c2ccccc2)CC(/C=C/c2ccccc2)C1 (stereo unspecified)	75.2*	-0.6	0.9	-6.8	-8.0
Clc1nc(NCc2ccco2)nc(N2CCCCC2)n1	2.9	-0.5	0.6	-3.8	0.9
Cc1ccc(CSCC(=O)Nc2ccc(F)cc2)cc1	67.7*	0.1	3.6	-4.3	15.9
Cc1nn(-c2ccccc2)c2nc3c(cc12)C(=O)CCC3	55.0*	0.0	-9.4	-20.8	8.1
COc1cc(-c2nc3ccc4ccccc4c3c3c2CCC3)ccc1O	71.6*	0.5	-4.8	-16.7	-5.7
CN1N=C2c3ccccc3CCCC2C1c1ccc(F)cc1 (stereo unspecified)	49.4*	5.2	-14.2	-33.3	14.4
O=C(COc1ccc2c(c1)OCO2)NC12CC3CC(CC(C3)C1)C2	54.5*	1.2	-2.5	-16.7	0.5
Cc1ccc(NC(=O)c2ccc3c(c2)OCO3)cc1Cl	13.4	1.8	-4.2	28.2	0.6
CCN(CC)c1ncnc2c1cnn2Cc1ccc(Cl)cc1	2.1	-0.9	-6.2	-2.0	8.0
O=C(Nc1cccc(S(=O)(=O)NC2=NCCC2)c1)c1cc(Cl)ccc1[N+](=O)[O-]	0.0	-0.4	.	6.1	1.8
O=C(Nc1nccs1)c1ccc(-c2ccc(Cl)cc2Cl)o1	4.0	5.1	-4.0	20.9	13.9
COC(=O)c1c(C)[nH]c(C(=O)C(C)OC(=O)c2cnc(C)cn2)c1C (stereo unspecified)	-0.1	.	.	.	.
CCOC1OC2C(CO)OC(n3cnc4c(N)ncnc43)C2O1 (stereo unspecified)	-3.0	-0.2	13.5	-5.0	73.8*
CC(C)(C)C(Cn1ccnc1)NC(=O)c1ccc2nc(C3CC3)oc2c1 (stereo unspecified)	0.9	0.5	0.2	-6.6	57.8*
CCN(CC)C(=O)c1cc(-c2ccccc2OC)on1	47.9*	1.6	-5.6	-19.1	-2.7
Cc1ccc(/C=C2/Sc3ccccc3N(CC(=O)NCCCOC(C)C)C2=O)cc1	-1.5	2.8	4.4	-0.4	1.7
COc1cc(N=Nc2cccc(S(N)(=O)=O)c2)c2ccccc2c1N	56.8*	1.1	-26.0	-10.7	5.8
SMILES	AHR act	HIF activator	p-CIP stab down	PolyA inhibitor	Platelet DG rel
Cc1ccc(-n2c(N)c(C#N)c(-c3ccc(Cl)cc3)c(C#N)c2=O)cc1	-2.6	-0.2	-0.2	-0.5	74.6*
Cc1ccc2nc(SC(C)C(=O)N3CCCC3)[nH]c2c1 (stereo unspecified)	73.1*	0.9	-8.0	0.4	-2.1
CCn1c(CNC(=O)c2ccccc2F)cc2ccccc21	15.7	0.3	-8.7	16.9	-6.5
O=C(O)/C=C/C(=O)Nc1ccc2c(c1)C(=O)c1ccccc1C2=O	44.1	2.2	-19.9	-5.9	1.9
C/C(=N\Nc1nnc2c3ccccc3n(C)c2n1)c1ccc(C)o1	88.1*	0.2	9.0	-19.7	6.9
CC(=C/C(=O)O)/C=C/c1ccc([N+](=O)[O-])cc1	2.2	.	-12.3	.	.
Cc1ccc(N/N=C/c2ccncc2)cc1	50.8*	2.8	-1.7	-27.7	0.7
COc1cccc(/C=N/NC(=O)c2ccc(-c3ccccc3)cc2)c1O	-0.4	47.4*	2.8	9.1	10.7
Cc1ccc(NCC(=O)N/N=C\c2ccc[nH]2)cc1	61.8*	0.1	-16.5	-9.7	4.4
Cc1cc(NC(=O)C2CC(=O)N(c3ccccc3Cl)C2)no1 (stereo unspecified)	1.5	-0.1	7.0	3.5	-15.7
COCCCNC(=O)CCC(=O)NNc1nc2ccccc2c2nc(-c3ccccc3)nn12	62.4*	0.0	-6.8	-4.1	-1.5
COc1cccc(-n2c(SCC(=O)N3CCOCC3)nnc2-c2c[nH]c3ccccc23)c1	2.4	-0.1	-12.7	-7.0	22.2
Cc1cc(NC(=S)Nc2cccc3ccccc23)n[nH]1	51.9*	6.0	-2.6	3.4	2.4
c1ccc(N2CCN(c3nc4ccccc4n4nnnc34)CC2)cc1	72.6*	1.6	-20.0	-38.5	-24.8
O=C(Cc1c[nH]c2ccccc12)N1CCN(S(=O)(=O)c2cccc(Cl)c2Cl)CC1	13.9	.	.	.	.
CC(Oc1ccc2ccc(=O)oc2c1)C(=O)NC(Cc1c[nH]c2ccc(O)cc12)C(=O)O (stereo unspecified)	0.5	-0.2	13.7	?	-1.2
CSc1ccc(-c2sc(Nc3ccccc3)n[n+]2-c2ccccc2)cc1	65.0*	4.1	-24.2	-7.3	0.0
CCCNC(=O)C(Cc1ccccc1C)NC(=O)c1ccc(C(F)(F)F)cc1 (stereo unspecified)	-1.1	.	.	.	.
Cc1cccc(OCC(=O)Nc2cccc(C(=O)NCC(C)C)c2)c1	1.2	-0.4	-10.2	11.6	-2.2
COc1ccc(Cl)cc1NC(=O)c1noc(C)c1[N+](=O)[O-]	54.9*	0.2	-8.7	-1.9	21.7
NNC(=O)c1ccc(COc2ccc3c(c2)CCC3)o1	59.1*	2.2	-4.2	-1.0	-3.5
C/C(CCS(=O)(=O)c1ccccc1)=N/O	0.5	-0.5	-37.3	12.4	-0.6
O=C(Nc1nccs1)C1Cc2ccccc2CN1S(=O)(=O)c1ccc(F)cc1 (stereo unspecified)	64.4*	0.6	-0.5	-9.9	-2.1
CC1(C)O[C@@H]2[C@H](O1)[C@@H](CO)O[C@H]2n1cnc2c(N)ncnc21	-0.2	.	.	.	.
O=S(=O)(Nc1ccc(-c2nc3cccnc3s2)cc1)c1cc(F)ccc1F	38.0	3.1	-1.9	22.6	-4.8
COc1ccc(CCN(C)S(=O)(=O)c2ccc(Cl)nc2)cc1OC	5.4	-0.3	1.0	24.9	-11.1
Cc1noc(/C=C/Nc2ccc(F)cc2F)c1[N+](=O)[O-]	64.0*	1.4	-3.2	-39.9	19.9
CN1c2ccsc2/C(=N/Nc2ccccc2)CS1(=O)=O	73.8*	1.1	5.8	-28.0	7.0
Cc1ccc(SSc2cc(C)ccc2N)c(N)c1	58.1*	2.2	.	-4.6	-1.8
COc1ccc(C(=O)N(C)Cc2cnn(Cc3ccccc3)c2)cc1S(=O)(=O)N1CCOCC1	-0.3	.	.	.	.
